Activity calls are given as the source filed them.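 How the source made its calls: active means fitted half-maximal concentration AC50 at or below ten times the highest valid tested dose, with signal falling as DNA is displaced (actives reach about 34 µM in these data); inconclusive means flat fit at moderate signal loss, or poor fit quality; inactive means the rest, including signal rising instead of falling.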
Test: DNA intercalators displacing acridine orange, dose response, artefact control for KSHV LANA DNA-binding inhibitor project, biochemical, fluorescence polarization, cherry-picked samples, set 2 (AID 504727)
Details: AC50: Acridine orange-DNA displacement; series mostly up to 35 µM

With `O=C(OCCN1C(=O)c2cccc3c(N4CCOCC4)ccc(c23)C1=O)c1ccc(Cl)cc1Cl` the AC50 was 5.25 µM (active).
In the case of `COc1cccc2c1C(=O)c1c(O)c3c(c(O)c1C2=O)C[C@@](O)(C(=O)CO)C[C@@H]3O[C@H]1C[C@H](N)[C@H](O)[C@H](C)O1`, the AC50 is reported as 2.4 µM (active).
For `C=CCNC(=S)N1CCN(S(=O)(=O)c2ccc(C)cc2)CC1`, the AC50 was “inactive”.
With `COc1cc(C(=O)O)cc(NC(=O)c2ccco2)c1OC` the AC50 was “inactive”.
For `NC1=NC[C@@H](Cc2ccc(O)cc2)N1CCc1cc(C(F)(F)F)cc(C(F)(F)F)c1`, the AC50 was “inactive”.
With `Cc1ccc(/C=C/S(=O)(=O)N2CCC(C(=O)O)CC2)cc1` the AC50 was “inactive”.
In the case of `O=C(NCC1CCCO1)c1cccc(S(=O)(=O)N(Cc2ccccc2)c2ccccc2)c1` (stereo unspecified), the AC50 is reported as “inactive”.
With `CC(C(=O)Nc1ccccc1)N1C(=O)c2ccccc2C1=O` (stereo unspecified) the AC50 was “inactive”.
In the case of `COC(=O)Cn1c(=NC(=O)c2sc3ccccc3c2Cl)sc2cc(S(N)(=O)=O)ccc21`, the AC50 is reported as “inactive”.
With `COc1cccc(/C=N/NC(=O)C(=O)NCc2cccnc2)c1O` the AC50 was “inactive”.
With `Cc1ccsc1/C=N/NC(=O)Cc1ccc(Cl)cc1` the AC50 was “inactive”.
In the case of `Nc1nnc(CC(=O)N/N=C/c2cc([N+](=O)[O-])cc(Br)c2O)s1`, the AC50 is reported as “inactive”.
In the case of `CCSc1nnc(Cc2cc(=O)[nH]c(=O)[nH]2)n1-c1ccc(F)cc1`, the AC50 is reported as “inactive”.
For `O=C1CCCC2=C1C(c1ccc(O)c(O)c1)Nc1ccc3ncccc3c12` (stereo unspecified), the AC50 was “inactive”.
For `Nc1ccc2nc3c(=O)[nH]c(=S)[nH]c3nc2c1`, the AC50 was 3.69 µM (active).
In the case of `Cc1ccc(N2CC(C(=O)Nc3nnc(SCC(=O)Nc4nc(C)cs4)s3)CC2=O)cc1` (stereo unspecified), the AC50 is reported as “inactive”.
In the case of `O=C(O)CCCN1C(=O)/C(=C/C=C/c2ccco2)SC1=S`, the AC50 is reported as “inactive”.
In the case of `COc1ccc(OC)c(-c2c3cc(O)c(=O)cc-3oc3cc(O)c(O)cc23)c1`, the AC50 is reported as 1.62 µM (active).
For `O=S(=O)(O)c1cccc2c(N=Nc3ccc(O)c4ncccc34)cccc12`, the AC50 was “inactive”.
For `COc1ccc(CNC(=O)C2CCC(CNC(=O)[C@@H]3Cc4ccccc4CN3)CC2)cc1` (stereo partly specified), the AC50 was “inactive”.
In the case of `CCOC(=O)CCCn1c(C)nc(=O)c(-c2ccccc2)c1C`, the AC50 is reported as “inactive”.
With `COc1ccc(-c2cc(C(F)(F)F)n3ncc(C(=O)N4CCCCC4c4cccnc4)c3n2)cc1` (stereo unspecified) the AC50 was “inactive”.
In the case of `Nc1cc(N)nc(SCC(=O)N2CCCCC2)n1`, the AC50 is reported as “inactive”.
In the case of `O=C(Nc1ccccc1F)c1coc(=O)c(Br)c1`, the AC50 is reported as “inactive”.
With `COc1ccc(NC(=O)NS(=O)(=O)c2ccc(C)cc2)cn1` the AC50 was “inactive”.
In the case of `CN(C)c1ccc(/C=N/N(CCO)C2=NS(=O)(=O)c3ccccc32)cc1`, the AC50 is reported as 4.28 µM (active).

Reference: PubChem BioAssay AID504727 (Broad Institute, 2011)
